Paper PMC8384837, “Expanding the binding specificity for RNA recognition by a PUF domain”

biological target: PUM1 PUF domain R1-RAS (Homo sapiens, UniProt Q14671 828-1176, S863R;R864A;Q867S); experiment: yeast three-hybrid, YBZ-1, SC-Leu-His + 0.5 mM 3-AT, 4 days; conditions: tags: N-Gal4 AD-HA kept; label: inside an RPR1-promoter hybrid RNA with tandem MS2 sites; ssRNA
Method in brief: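 Sequencing with Illumina followed PCR amplification of the repeat regions from transformants grown four days on SC-Leu (input) or SC-Leu-His + 0.5 mM 3-AT (selection). The transformants were strain YBZ-1 with a LexA–MS2 coat fusion and a HIS3 reporter, carrying Pumilio-1 PUF domain libraries and matching RNA elements. The interaction score is the log change in variant frequency from input to selection, computed in log2 with a pseudocount of 1 for absent variants.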

Chain of PUM1 PUF domain R1-RAS (Q14671 828-1176 S863R/R864A/Q867S): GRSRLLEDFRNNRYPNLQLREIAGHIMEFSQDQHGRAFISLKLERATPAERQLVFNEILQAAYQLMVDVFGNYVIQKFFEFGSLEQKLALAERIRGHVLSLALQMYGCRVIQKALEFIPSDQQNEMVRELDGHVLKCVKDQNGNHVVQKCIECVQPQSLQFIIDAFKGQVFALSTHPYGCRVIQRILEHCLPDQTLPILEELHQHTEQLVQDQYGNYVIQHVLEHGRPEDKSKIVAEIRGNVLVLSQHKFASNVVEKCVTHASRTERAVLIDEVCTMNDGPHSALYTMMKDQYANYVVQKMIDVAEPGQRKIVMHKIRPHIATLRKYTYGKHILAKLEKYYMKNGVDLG

| Sequence | binding signal |
| --- | --- |
| GGCUAGAACUAGUGGAUCCCCCGGCGCCCGGCGGCUCGAGCCCGGGUAAGUGUAAAUCGUCUGCAUGCCGCCGGGCGCCAUGCCUGCAGGUCGACUCUAGAAAACAUG | 3.1 log2 enrichment (interaction score) |
| GGCUAGAACUAGUGGAUCCCCCGGCGCCCGGCGGCUCGAGCCCGGGUAAGUGUAAAUGGUCUGCAUGCCGCCGGGCGCCAUGCCUGCAGGUCGACUCUAGAAAACAUG | 1.5 log2 enrichment (interaction score) |
| GGCUAGAACUAGUGGAUCCCCCGGCGCCCGGCGGCUCGAGCCCGGGUAAGUGUAAAUUGUCUGCAUGCCGCCGGGCGCCAUGCCUGCAGGUCGACUCUAGAAAACAUG | 2.89 log2 enrichment (interaction score) |
